Bioassay records deposited in PubChem by The Scripps Research Institute Molecular Screening Center.
This is a sample that favours compounds with a hit; in the whole collection about 3.5% have one here.
FBW7 act – activators of human E3 ligase FBW7; Q969H0; AlphaScreen FBW7–phospho-cyclin E peptide binding, activator screen; normalized activity (activation), % at 26.1 µM; hit rate 0.13% among 650,000; AID 1259310; in the data active = normalized activity above about 1.9%;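 also: purified mutant Fbw7 with reduced substrate affinity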
MITF primary – blocks human microphthalmia-associated transcription factor; O75030; AlphaScreen MITF homodimerization, bead proximity signal; inhibition, % at 2.6 µM; hit rate 0.91% among 650,000; AID 1259374; in the data active = inhibition above about 50%;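 also: 0% = vehicle wells with protein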
TEAD-YAP inh – TEAD-YAP interaction inhibition | HEK-TIYL cells, TEAD-Gal4/YAP UAS-luciferase luminescence | inhibition, % at 9.12 µM | hit rate 1.4% among 640,000 | AID 1259422; in the data active = inhibition above about 32%;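 also: 0% = median of test compound wells and 100% = reference inhibitor wells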
GPR151 activ – activators of human GPR151; Q8TDV0; PathHunter beta-arrestin GPR151 cells, luminescence; activation, % at 11.2 µM; hit rate 1% among 650,000; AID 1508602; in the data active = activation above about 4.9%;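 also: 0% = median of compound wells and 100% = cells with positive control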
Target sequence (Q8TDV0 whole entry, looked up): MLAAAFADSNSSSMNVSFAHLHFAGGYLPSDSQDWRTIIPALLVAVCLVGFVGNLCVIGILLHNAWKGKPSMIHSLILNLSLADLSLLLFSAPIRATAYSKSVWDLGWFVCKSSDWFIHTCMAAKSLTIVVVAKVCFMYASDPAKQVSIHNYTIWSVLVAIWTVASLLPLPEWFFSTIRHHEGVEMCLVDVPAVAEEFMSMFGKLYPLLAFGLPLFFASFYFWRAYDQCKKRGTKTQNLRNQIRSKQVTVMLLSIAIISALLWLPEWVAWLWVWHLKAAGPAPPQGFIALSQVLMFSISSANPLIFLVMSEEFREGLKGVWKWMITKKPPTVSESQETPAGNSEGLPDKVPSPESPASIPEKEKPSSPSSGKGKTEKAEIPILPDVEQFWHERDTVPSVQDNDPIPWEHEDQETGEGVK
GPR151 conf act – confirmation of human GPR151 activators. GPR151 PathHunter beta-arrestin cells, luminescence, 90 min; % of EA-reagent control over plate median. 6,700 tested, under 10 active. activation, % at 11.2 µM. shares compounds with GPR151 activ;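 active = mean percent activation across replicates above the confirmation screen cutoff of 4.91%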
GPR119 counter – GPR119 activation, counter-screen for GPR151 activators; shares compounds with GPR151 activ; GPR119 PathHunter beta-arrestin cells, luminescence, 90 min; 0 = compound-well median, 100 = enzyme-acceptor control; activation, % at 11.2 µM; hit rate 0.3% among 6,700;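 active = mean percent activation in the counterscreen above 29.09%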;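 also: counterscreen on off-target GPR119 to flag nonselective hits from the GPR151 activator screen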
* hit, by the source's call; · = not tested or not shown.

SMILES | FBW7 act | MITF primary | TEAD-YAP inh | GPR151 activ | GPR151 conf act | GPR119 counter
O=[N+]([O-])c1ccc(N2CCN(c3ccccc3)CC2)c2ncccc12 | 0 | 3 | 4 | 1 | · | ·
CC(C)Oc1ccc(CNC(=O)Cn2c(=O)oc3ccccc32)cc1 | 0 | -1 | -8 | 5.3* | 0 | 7
O=Cc1cc(Cl)ccc1OCC(=O)Nc1ccc(F)cc1 | 0 | 8 | -57 | 11* | -1 | 3
O=C(O)c1ccccc1-c1ccccc1[N+](=O)[O-] | 0 | 11 | 4 | 1 | · | ·
CC(=O)c1ccc(NC(=O)/C(Cl)=C/c2ccccc2)cc1 | 0 | 12 | -1 | -1 | · | ·
O=C(O)CCC(NCC(O)Cn1c2ccccc2c2ccccc21)C(=O)O (stereo not given) | 0 | -16 | 2 | 5.6* | 2 | 16
COC(=O)C1=CN(CC2CCCO2)C=C(C(=O)OC)C1c1cccc(F)c1 (stereo not given) | 0 | 2 | -4 | 5.7* | 2 | 15
COc1ccccc1C(=O)Nc1nn[nH]n1 | 0 | -6 | -4 | 4 | · | ·
CCOc1cc(C2C3=C(CC(C)(C)CC3=O)OC3=C2C(=O)CC(C)(C)C3)ccc1OCc1ccccc1F | 1 | 13 | -4 | 0 | · | ·
Cc1cccnc1Nc1nc(-c2cccs2)cs1 | 0 | -6 | -64 | -1 | · | ·
C/C(=N\N1CCOCC1)c1c(C(F)(F)F)[nH]n(-c2nc3ccccc3s2)c1=O | 1 | 13 | -1 | -1 | · | ·
COC(CN1C(=O)C(=O)/C(=C(/O)c2ccccc2)C1c1cccnc1)OC (stereo not given) | 0 | 0 | 4 | 5.9* | 1 | 4
CCOc1ccc(S(=O)(=O)NCCCCN2CCOC(c3ccccc3)C2)cc1F (stereo not given) | 0 | 0 | 11 | 0 | · | ·
CCN(Cc1ccncc1)Cc1ccc2c(c1)CN(C(=O)Cn1nc(C)cc1C)CCO2 | 0 | -3 | -6 | 1 | · | ·
O=C(NCc1cccnc1)c1ccnc(Nc2cnccn2)c1 | 1 | 9 | 5 | 6.6* | -1 | 3
CC(=O)c1cccc(NC(=O)c2ccoc2C)c1 | 0 | -4 | 4 | 5.9* | -1 | -9
O=C(NCCOc1ccccc1)c1cncc(-c2ccc(N3CCOCC3)nc2)c1 | 0 | 3 | -6 | 1 | · | ·
CCN(CCNC(=O)c1cc(C)nn1-c1ccccc1)c1ccccc1 | 0 | 13 | -5 | 7.9* | 0 | -8
COC(=O)COc1cccc(/C=C2\Oc3cc(OC)ccc3C2=O)c1 | 0 | -3 | 4 | 4 | · | ·
O=S(=O)(NCc1ccccc1)c1ccc(S(=O)(=O)NCc2ccncc2)cc1 | 0 | 5 | 29 | 3 | · | ·
O=C(c1cnsn1)N1CCOc2ccc(C(O)CCc3ccccc3)cc2C1 (stereo not given) | 0 | -3 | -9 | 5.3* | 0 | 1
Cc1ccccc1-n1c(SCC(N)=O)nc2ccccc2c1=O | 0 | -9 | -3 | 5.2* | -1 | -3
O=C1CC2(CCCC2)CC(=O)N1Cc1ccccn1 | 0 | -19 | 10 | -1 | · | ·
COc1ccc(C(=O)NN2C(=O)c3ccccc3C2=O)cc1I | 0 | 7 | 9 | 5.1* | 0 | 8
Brc1cccc(CNCc2ccncc2)c1 | 0 | 4 | 12 | 13* | 1 | -5
SMILES | FBW7 act | MITF primary | TEAD-YAP inh | GPR151 activ | GPR151 conf act | GPR119 counter
Cc1ccc(N(C(=O)C(C)C)C2C=CS(=O)(=O)C2)cc1 (stereo not given) | 0 | -3 | 4 | -1 | · | ·
COc1ccc(Cl)cc1N1CC(C(=O)Nc2nnc(C)s2)CC1=O (stereo not given) | 0 | 13 | -6 | -1 | · | ·
O=C(c1cccc(F)c1)N1CCN(Cc2cccc(Oc3ccccc3)c2)CC1 | 0 | 38 | -16 | 2 | · | ·
c1cn(CCNc2nc3nonc3nc2N2CCCCC2)cn1 | 0 | -1 | 0 | -2 | · | ·
Cc1ccc(NC(=O)CS(=O)(=O)c2ccccc2)cc1 | 0 | 5 | -7 | 6.1* | 0 | 10
CCOC(=O)c1c(C)[nH]c(C(=O)N/N=C\c2ccccc2)c1C | 0 | 18 | 18 | -1 | · | ·
O=C1c2ccc([N+](=O)[O-])cc2C(=O)N1CNc1cc([N+](=O)[O-])ccc1O | 1 | 8 | -8 | 0 | · | ·
CC12CCC(C(=O)Nc3ccccc3F)(OC1=O)C2(C)C (stereo not given) | 0 | 1 | 5 | 0 | · | ·
O=C(Nc1ccc(Cl)cc1)C1CC(c2ccccc2O)=NO1 (stereo not given) | 0 | -4 | -11 | 5.5* | -1 | -17
Cc1nc2c(C(=O)O)cnn2c(C)c1Cc1ccc(Cl)cc1 | 0 | 6 | 7 | 5.8* | 1 | 8
CCc1ccc(C2(C)SC(NC(C)=O)=NN2C(C)=O)cc1 (stereo not given) | 0 | 8 | -6 | 0 | · | ·
COc1cc(OC)c(NC(=O)c2nccnc2CO)cc1Cl | 0 | 7 | 7 | 0 | · | ·
O=c1c2ccccc2cnn1-c1ccc(Cl)c(Cl)c1 | 0 | 11 | -27 | 1 | · | ·
CC(=O)Nc1ccc(Nc2nc(C)c([N+](=O)[O-])c(Nc3ccccc3)n2)cc1 | 0 | 6 | 29 | 3 | · | ·
CC(=O)Oc1ccc(C(=O)c2ccccc2)c(OC(C)=O)c1 | 0 | 11 | 10 | 5.6* | 0 | -1
CCOc1ccccc1NC(=O)c1ccc(F)c(S(=O)(=O)N2CCN(c3ccccn3)CC2)c1 | 0 | 4 | 10 | 6.0* | -1 | -2
COc1ccc(CCNC(=O)c2cc(Cl)ccc2[N+](=O)[O-])cc1 | 0 | 4 | 9 | 5.1* | 0 | -8
O=C(NCc1cccnc1)c1ccnc(Nc2nccc3ccccc23)c1 | 0 | -4 | 1 | -1 | · | ·
COc1ccc(CCNC(=O)CCn2c(SCC(=O)Nc3cc(C)on3)nc3ccccc3c2=O)cc1OC | 0 | 8 | 3 | 4.9* | -1 | -17
COc1ccccc1N(CC(=O)NCCC(C)C)C(=O)CCC(=O)Nc1ccccn1 | 0 | 2 | 1 | 0 | · | ·
FC(F)(F)c1cccc(-c2cnnc(N3CCN(c4ccccn4)CC3)n2)c1 | 0 | 12 | 12 | 15* | 0 | 9
O=c1cc(COc2cccnc2[N+](=O)[O-])c2c(ccc3ccccc32)o1 | 0 | 4 | -8 | 0 | · | ·
Cc1ccccc1CNC(=O)C(C)n1c2ccccc2c2nc(=O)cc(C)n21 (stereo not given) | 0 | 11 | -3 | 0 | · | ·
CC(C)NCCOCCOc1cccc(Cl)c1 | 0 | 42 | 6 | 8.4* | -1 | -13
